From PubChem BioAssay (Tox21)
Records with an inconclusive call do not appear. Entries that show only a call come without a potency. Calls of active or inactive are those of the source. Calls come from the whole dose curve; as a rule, active = well fitted cell-killing curve with a large enough effect in the repeat runs; inconclusive = weak or mixed curves, or effect the other way; inactive = flat fitted curve, though single readings scatter.

Test: qHTS assay to identify small molecule agonists of the TGF-beta/Smad signaling pathway - cell viability counter screen (AID 1346829); note: top concentration of the series differs between compounds; nearly all actives have a fitted effect of over 45% in size
Details: SBE-bla HEK293T viability, CellTiter-Glo luminescence, 5 h; series mostly up to 76.8 µM
Text: National Center for Advancing Translational Sciences [NCATS]
NIH Chemical Genomics Center [NCGC]
U.S. Environmental Protection Agency [EPA]
National Institutes of Environmental Health Sciences [NIEHS]
National Toxicology Program [NTP]
U.S. Food and Drug Administration [FDA]
Transforming growth factor beta (TGF-beta) superfamily consists of a large number of structurally related dimeric proteins that act as hormones or local mediators in regulating a wide range of biological functions. This superfamily includes TGF-betas themselves, the bone morphogenetic proteins (BMPs) and the activins. These ligands induce oligomerization of serine/threonine receptor kinases and phosphorylate the cytoplasmic signaling molecules of Smad protein family. CellSensor SBE-bla HEK 293T cell line (Life Technologies, Carlsbad, CA), responsive to TGF-beta was used to screen Tox21 10K compound library for identification of agonists/antagonists of the Smad signaling pathway. This cell line contains a beta-lactamase reporter gene under control of the Smad binding element (SBE) stably integrated into HEK 293T cells. Also cytotoxicity of the compounds was tested in parallel by measuring the cell viability using CellTiter-Glo assay system in the same wells.
Tox21 Assay Protocol Summary:
SBE-bla HEK 293T cells were dispensed at 4,000/well in 6 uL of assay medium into black wall/clear-bottom 1536-well plates using a Multidrop Combi (ThermoFisher Scientific, Waltham, MA) dispenser. After the assay plates were incubated at 37 C and 5% CO2 for an overnight, 23 nL of compounds dissolved in DMSO, positive controls or DMSO only was transferred to the assay plate by a Pintool station (Kalypsys, San Diego, CA). The assay plates were incubated at 37 C and 5% CO2 for 5 hr. One uL of LiveBLAzer B/G FRET substrate (Life Technologies) was added using a Flying Reagent Dispenser (FRD, Aurora Discovery, San Diego, CA) and the plates were incubated at room temperature for 2 hr. Fluorescence intensity (405 nm excitation, 460 nm and 530 nm emissions) was measured using an Envision plate reader (PerkinElmer, Shelton, CT). For cytotoxicity read, 4 uL of CellTiter-Glo reagent (Promega Corporation, Madison, WI) was added to each well of the assay plates using FRD. After 30min incubation at room temperature, the luminescence intensity was measured using ViewLux plate reader (PerkinElmer).

Compound	Potency
O=C(NCNC(=O)NC1C(=O)NC(=O)N1CO)NC1C(=O)NC(=O)N1CO (stereo not given)	inactive
Clc1ccc(Cl)c(Cl)c1	inactive
Nc1ccccc1C(=O)OCCc1ccccc1	inactive
CCCC[P+](CC)(CCCC)CCCC (tested in a mixture with another compound)	inactive
CCC[N+](CCC)(CCC)CCC	inactive
NC(=O)CF	inactive
CCCCC(CC)CO[N+](=O)[O-] (stereo not given)	inactive
CC(C)CCON=O	inactive
CCCCC(CC)COC(=O)c1c(Br)c(Br)c(Br)c(Br)c1C(=O)OCC(CC)CCCC (stereo not given)	inactive
CCOP(=S)(OCC)SCSc1cc(Cl)ccc1Cl	inactive
CCCCCCCCCCCCN(C)C	inactive
CC(C)CCCCCCCOC(=O)c1ccccc1C(=O)OCCCCCCCC(C)C	inactive
Cc1nc2ccccc2c(=O)n1-c1ccccc1Cl	inactive
O=S(=O)(c1ccccc1)c1ccccc1	inactive
CC(C)c1ccc(NC(=O)N(C)C)cc1	inactive
N#CC(C#N)=Cc1ccc(O)c(O)c1	inactive
CCOC(=O)c1cn2nc(OP(=S)(OCC)OCC)cc2nc1C	inactive
O=[N+]([O-])O[C@H]1CO[C@H]2[C@@H]1OC[C@H]2O[N+](=O)[O-]	inactive
CCCCCCCCP(=O)(O)O	inactive
CC(Oc1cccc(Cl)c1)C(=O)O (stereo not given)	inactive

Compound	Potency
OC[P+](CO)(CO)CO	inactive
CCCC(C)(COC(N)=O)COC(=O)NC(C)C (stereo not given)	inactive
CCC1(CC)C(=O)NC(=O)NC1=O	inactive
C[Si](Cn1cncn1)(c1ccc(F)cc1)c1ccc(F)cc1	inactive
CCCCC#N	inactive
C1CCNCC1	inactive
ClCc1ccccc1Cl	inactive
CC1(C)CC(=O)CC(C)(C)N1[O]	inactive
c1ccc2c(c1)sc1ccccc12	inactive
CCC(C)(C)O	inactive
Nc1cccc2ccccc12	inactive
Cc1ccc2c(C)cccc2c1	inactive
CN[C@@H](C)[C@H](O)c1ccccc1	inactive
CCOP(=O)(SC(C)CC)N1CCSC1=O (stereo not given)	inactive
Nc1ccc2c(c1)Cc1ccccc1-2	inactive
COc1ccc2c(c1OC)C(=O)O[C@H]2[C@@H]1c2cc3c(cc2CCN1C)OCO3	inactive
CC(C)[C@@H](C(=O)O[C@@H](C#N)c1cccc(Oc2ccccc2)c1)c1ccc(Cl)cc1	inactive
CON(C)C(=O)Nc1ccc(Cl)cc1	inactive
NCCc1cc(O)c(O)cc1O	inactive
c1ccc2c(c1)-c1cccc3cccc-2c13	inactive
